Data on twelve compounds can be found in PubChem BioAssay (EPA / NIEHS).

A short description of experiment [1]: ATG_CRE_CIS: Attagene CIS-FACTORIAL HepG2 Assay for human cAMP Responsive Element (CRE) binding protein 3 (AID 2282926). To be noted: HepG2 CRE cis-reporter, Attagene multiplexed mRNA; actives raise or lower the signal. The method in brief: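 HepG2 cells transiently transfected with cis-element-driven multiple reporter transcription units; CRE reporter mRNA measured 24 h after dosing by RT-PCR, 6-FAM labelling, HpaI digestion and capillary electrophoresis. Bidirectional fit versus DMSO baseline.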

In experiment [2] the target is CCAAT/enhancer-binding protein beta (Homo sapiens) (UniProt P17676). Nature of the experiment: ATG_C_EBP_CIS: Attagene CIS-FACTORIAL HepG2 Assay for human CCAAT/Enhancer Binding Protein (C/EBP) beta (AID 2282927). To be noted: HepG2 Attagene cis-factorial transcription factor reporter; actives raise or lower the signal. The method in brief:
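HepG2, transient MRTU transfection, 24 h treatment. RT-PCR plus CE fluorescence; DMSO negative control, bidirectional fit.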

A short description of experiment [3]: ATG_CMV_CIS: Attagene CIS-FACTORIAL HepG2 Assay for human CMV (Internal Marker) (AID 2282928).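 Further: endpoint acts as a background internal control marker rather than a target.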 To be noted: HepG2 CMV promoter reporter, transcription factor profiling; actives raise or lower the signal. The method in brief:
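After transient transfection of HepG2 with reporter transcription units driven by cis-regulatory promoters, cells receive test chemical for 24 h. Labeled reporter amplicons, digested with HpaI, are sized and quantified by capillary electrophoresis against DMSO.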

A short description of experiment [4]: ATG_DR4_LXR_CIS: Attagene CIS-FACTORIAL HepG2 Assay for human Liver X Receptor (LXR), DR4 submotif (AID 2282929). The following applies: HepG2 Attagene DR4 cis-reporter, mRNA transcription; actives raise or lower the signal. The method in brief: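 Fluorescence intensity of labelled reporter cDNA fragments, separated by capillary electrophoresis, gives the signal. HepG2 cells bearing cis-regulated reporter constructs were treated 24 h; activity fitted bidirectionally relative to DMSO negative control.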

Experiment [5] deals with Aryl hydrocarbon receptor (Homo sapiens) (UniProt P35869). Nature of the experiment: ATG_Ahr_CIS: Attagene CIS-FACTORIAL HepG2 Assay for human Aryl Hydrocarbon Receptor (Ahr) (AID 2282930). The following applies: HepG2 AhR cis-factorial reporter transcription; actives raise or lower the signal. Put shortly:
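Endogenous factor activity is tracked through cis-promoter reporter units transfected into HepG2 cells. Transcript levels at 24 h are read by fluorescent RT-PCR and capillary electrophoresis, with activity in either direction scored relative to DMSO.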

The nature of experiment [6]: ATG_AP_2_CIS: Attagene CIS-FACTORIAL HepG2 Assay for human Activator Protein 2 (AP-2) (AID 2282932). The following applies: HepG2 AP-2 cis-reporter, Attagene transcription factor profiling; actives raise or lower the signal. The method in brief:
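Multiplexed mRNA reporter assay in HepG2: cis-regulated units report endogenous factor activity after 24 h treatment. Fluorescence from capillary electrophoresis of RT-PCR products gives the signal, with DMSO as baseline.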

Experiment [7] is described as follows: ATG_BRE_CIS: Attagene CIS-FACTORIAL HepG2 Assay for human Bone Morphogenetic Protein (BMP) Response Element (BRE) (AID 2282933). The following applies: HepG2 BMP response element reporter, Attagene transcription factor profiling; actives raise or lower the signal. Put shortly:
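Read-out: reporter mRNA induction quantified by RT-PCR and capillary electrophoresis after 24 h chemical exposure of transfected HepG2 cells. Endogenous factor activity on the BMP response element; gain or loss fitted against DMSO baseline.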

Experiment [8] addresses Retinoic acid receptor alpha (Homo sapiens) (UniProt P10276). Nature of the experiment: ATG_DR5_RAR_CIS: Attagene CIS-FACTORIAL HepG2 Assay for human Retinoic Acid Receptor Alpha (RARE), DR5 submotif (AID 2282934).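 On AC50: reporter responds to endogenous RAR alpha beta and gamma in HepG2 not RARA alone.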 The following applies: HepG2 Attagene cis-factorial RARE DR5 reporter, mRNA; actives raise or lower the signal. The method in brief:
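After 24 h of chemical exposure, transiently transfected HepG2 cells were lysed for total RNA; the DR5-regulated reporter transcript was quantified via RT-PCR and capillary electrophoresis, with activity fitted bidirectionally against DMSO.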

Experiment [9] in a line: ATG_AP_1_CIS: Attagene CIS-FACTORIAL HepG2 Assay for human Activator Protein 1 (AP-1) (AID 2282931). The following applies: HepG2 Attagene cis-factorial AP-1 reporter mRNA; actives raise or lower the signal. The method in brief:
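Multiplexed HepG2 reporter assay, 24 h dosing. mRNA induction detected by RT-PCR plus capillary electrophoresis. Activity fitted in both directions against DMSO.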

Activity calls are given as the source filed them. How the source made its calls: active means hit-call score of the fitted dose curve at least 0.9, where 1 is the maximum; inactive means score below 0.9.

Chain of Retinoic acid receptor alpha (Homo sapiens) (P10276 whole entry, looked up): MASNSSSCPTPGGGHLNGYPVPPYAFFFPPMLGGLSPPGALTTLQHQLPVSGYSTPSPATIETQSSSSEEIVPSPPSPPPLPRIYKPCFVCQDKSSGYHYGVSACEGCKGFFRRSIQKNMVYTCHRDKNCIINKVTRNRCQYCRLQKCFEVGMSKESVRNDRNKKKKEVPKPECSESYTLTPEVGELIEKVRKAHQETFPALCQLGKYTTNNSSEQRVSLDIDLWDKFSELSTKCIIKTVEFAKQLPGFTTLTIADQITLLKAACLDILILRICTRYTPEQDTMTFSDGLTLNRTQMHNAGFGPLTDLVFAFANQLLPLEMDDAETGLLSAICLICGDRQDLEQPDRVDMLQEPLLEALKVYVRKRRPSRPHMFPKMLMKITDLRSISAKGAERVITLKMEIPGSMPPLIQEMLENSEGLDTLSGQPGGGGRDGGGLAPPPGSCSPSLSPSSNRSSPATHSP
Chain of CCAAT/enhancer-binding protein beta (Homo sapiens) (P17676 whole entry, looked up): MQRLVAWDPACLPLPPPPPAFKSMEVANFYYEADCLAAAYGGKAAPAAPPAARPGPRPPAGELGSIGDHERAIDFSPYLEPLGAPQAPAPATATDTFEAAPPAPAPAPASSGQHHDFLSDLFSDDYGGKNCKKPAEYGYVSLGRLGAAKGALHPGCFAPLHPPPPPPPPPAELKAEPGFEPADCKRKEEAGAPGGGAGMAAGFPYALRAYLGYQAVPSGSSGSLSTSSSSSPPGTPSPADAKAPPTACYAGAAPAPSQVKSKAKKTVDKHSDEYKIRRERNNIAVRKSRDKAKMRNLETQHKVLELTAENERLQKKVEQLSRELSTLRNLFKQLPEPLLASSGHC
Chain of Aryl hydrocarbon receptor (Homo sapiens) (P35869 whole entry, looked up): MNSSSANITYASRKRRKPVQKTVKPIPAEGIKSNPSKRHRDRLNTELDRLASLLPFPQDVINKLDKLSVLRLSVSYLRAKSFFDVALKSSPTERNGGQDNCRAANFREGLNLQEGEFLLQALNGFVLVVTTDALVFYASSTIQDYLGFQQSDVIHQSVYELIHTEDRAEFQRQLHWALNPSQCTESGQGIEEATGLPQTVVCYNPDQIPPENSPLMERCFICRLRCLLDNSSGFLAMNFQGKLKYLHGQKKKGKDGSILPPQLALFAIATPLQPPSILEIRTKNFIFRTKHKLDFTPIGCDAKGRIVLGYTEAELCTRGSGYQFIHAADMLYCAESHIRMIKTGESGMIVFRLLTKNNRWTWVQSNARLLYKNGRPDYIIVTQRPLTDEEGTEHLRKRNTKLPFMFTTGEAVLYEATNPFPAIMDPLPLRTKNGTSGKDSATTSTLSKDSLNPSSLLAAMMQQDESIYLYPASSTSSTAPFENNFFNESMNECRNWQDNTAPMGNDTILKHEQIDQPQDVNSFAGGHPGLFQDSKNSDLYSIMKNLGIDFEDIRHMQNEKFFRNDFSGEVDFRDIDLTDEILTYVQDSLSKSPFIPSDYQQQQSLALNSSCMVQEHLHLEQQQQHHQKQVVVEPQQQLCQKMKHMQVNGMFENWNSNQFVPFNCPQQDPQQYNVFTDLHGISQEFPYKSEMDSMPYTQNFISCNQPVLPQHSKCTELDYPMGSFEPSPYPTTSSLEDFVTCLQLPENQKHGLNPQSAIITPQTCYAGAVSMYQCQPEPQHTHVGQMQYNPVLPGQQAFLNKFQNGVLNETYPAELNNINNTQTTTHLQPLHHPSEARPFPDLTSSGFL

Regarding `c1ccc(Cc2ccccc2)cc1`, the call in experiment [1], in [2], in experiment [3], in [4], in experiment [5] and in [6] was inactive. Further, in [7], the compound was called inactive.

`CC1=CCC(=C(C)C)CC1`: the outcome in [1], in experiment [2], in experiment [3], in experiment [4], in experiment [5] and in [6] was inactive. Also, the outcome in experiment [7] was inactive.

For the compound `OC[C@@H](O)[C@H](O)[C@@H](O)[C@@H](O)CO`, the outcome in experiment [1], in experiment [2], in experiment [3], in [4], in [5] and in experiment [6] was inactive. Moreover, the compound was called inactive in [7] and in experiment [8].

Turning to `Cc1ccncc1`, the result in [1], in experiment [2], in experiment [3], in experiment [4], in experiment [5] and in experiment [6] was inactive. In addition, the compound was called inactive in [7] and in experiment [8].

The AC50 is the midpoint of the concentration-response curve, whichever way the signal moves. On to `CN1CCc2cccc3c2[C@H]1Cc1ccc(O)c(O)c1-3`, for which the compound was classed as inactive in experiment [1], in experiment [2], in experiment [6] and in experiment [7]. Besides, the half-maximal activity concentration (AC50) in experiment [3] is 5.76 µM (active); in experiment [4], 18.8 µM (active); in experiment [9] it was 3.75 µM (active); in experiment [8] it was 1.67 µM (active).

In the case of `C=C(C)C(=O)OCCC(C)OC(=O)C(=C)C` (stereo not given), the outcome in experiment [1], in experiment [2], in experiment [3], in experiment [4], in experiment [9] and in experiment [6] was inactive. In addition, the result in experiment [7] and in [8] was inactive.

As to `CC1(C)CC(N)CC(C)(CN)C1` (stereo not given), the result in [1], in experiment [2], in experiment [3], in experiment [4], in experiment [9] and in experiment [6] was inactive. Moreover, the compound was called inactive in experiment [7] and in [8].

Turning to `Cc1cccc(C)c1`, the call in experiment [1], in experiment [2], in experiment [3], in experiment [4], in experiment [5] and in experiment [6] was inactive. Further, the compound was called inactive in experiment [7].

As to `CCc1cccc(O)c1`, the outcome in [1], in [2], in experiment [3], in experiment [4], in experiment [5] and in experiment [6] was inactive. Also, the compound was classed as inactive in [7].

Consider `COc1ccccc1O`, for which the result in experiment [1], in experiment [2], in [3], in [4], in experiment [5] and in [6] was inactive. The compound was called inactive in [7].

As to `OC[C@H]1O[C@@H](O[C@H]2[C@H](O)[C@@H](O)[C@H](O)O[C@@H]2CO)[C@H](O)[C@@H](O)[C@H]1O`, the result in experiment [1], in experiment [2], in experiment [3], in [4], in experiment [9] and in experiment [6] was inactive. Further, the compound was classed as inactive in experiment [7] and in experiment [8].

`CC(C)CCOC(=O)CC(C)C`: the call in experiment [1], in experiment [2], in experiment [3], in experiment [4], in experiment [5] and in experiment [6] was inactive. In addition, in [7], the result was inactive.
